Source: PubChem BioAssay
PGC1a acetyl inh – inhibitors of PGC1a acetylation signal, primary screen, cell-based, U2OS, AlphaScreen, inhibitor mode; AID 651687, 2012; AlphaScreen anti-acetyl-lysine; with virally co-expressed GCN5 acetyltransferase; inhibition, % at 15.6 µM; 350,000 tested, 0.17% active;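 active = every replicate shows inhibition of at least 40%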;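 also: 0% = neutral control wells and 100% = positive control wells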
Ecoli rRNA inh – reduced GFP signal of wild-type E. coli, primary screen, bacterial rRNA inhibitor project, GFP/RFP fluorescence, OD600, single point; E. coli WT GFP vs humanized-ribosome RFP mutants, 24 h; stronger effect = lower value; DMSO median 0, no signal -100; GFP signal change (wild-type ribosome), % (concentration not given with the values); 350,000 tested, 1.6% active; AID 720706, 2013;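 active = significant combined selectivity score with lowered wild-type GFP, culture density cut under 30%, mutant RFP and density less affected; inactive = any of these conditions unmet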
PAX8 inh HTS – inhibitors of PAX8-driven TPO luciferase reporter, primary screen, RMG-I cells, single concentration; SteadyGlo, 24 h; inhibition, % at 12.6 µM; 360,000 tested, 1.2% active; AID 652154, 2013;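 active = mean replicate inhibition at least 60% with every replicate also reaching 60%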;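 also: luciferase light reporting Pax8 driven TPO promoter activity; plate controls were median of neutral control wells for no effect and mitoxantrone controls for full effect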
SIRT5 inh – SIRT5 desuccinylase inhibitors, primary screen, biochemical, fluorescence imaging, single point, set 5; inhibition, % at 15 µM; NAD-dependent protein deacylase sirtuin-5, mitochondrial (Homo sapiens), Q9NXA8; 330,000 tested, 1.1% active; Purified SirT5, succinyl-peptide AMC, trypsin-coupled fluorescence; in the data active = inhibition above about 15%
Target sequence (Q9NXA8 whole entry, looked up): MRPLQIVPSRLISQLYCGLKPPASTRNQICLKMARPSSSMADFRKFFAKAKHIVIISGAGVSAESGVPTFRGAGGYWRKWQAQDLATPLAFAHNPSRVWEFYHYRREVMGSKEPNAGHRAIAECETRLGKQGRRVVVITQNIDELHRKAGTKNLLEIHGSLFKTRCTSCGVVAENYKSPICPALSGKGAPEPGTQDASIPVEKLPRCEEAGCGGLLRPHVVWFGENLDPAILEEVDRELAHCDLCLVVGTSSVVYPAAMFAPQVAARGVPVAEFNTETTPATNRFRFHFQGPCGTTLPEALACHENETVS
LGR2 antag – inhibitors of bursicon-induced LGR2 CRE-luciferase signal, primary screen, cell-based, HEK293, CRE-luciferase reporter, bursicon stimulation; Drosophila bursicon receptor LGR2 (rickets); bursicon-stimulated, 4 h; inhibition, % at 9.99 µM; 380,000 tested, 0.35% active; AID 720647, 2013;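 active = drop in luminescence signal, shown as inhibition above about 50% in the replicate tests, limit read from the data, passing the limit was not always enough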;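 also: agonist challenge used bursicon conditioned medium at about half maximal strength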
EWS-Fli block – EWS/Fli-driven NR0B1 reporter inhibitors, primary screen, A673 cells, NR0B1 luciferase, luminescence, MLPCN library | viability-normalised | inhibition, % at 12.6 µM | 350,000 tested, 0.67% active | AID 651661, 2012;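 active = mean inhibition of at least 50% after viability correction, with every replicate also passing that limit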;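 also: firefly luciferase signal divided by Alamar Blue viability fluorescence both relative to DMSO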
* hit, by the source's call; ? = inconclusive; / = no result given. Shown are actives, neighbours in structure and some others; about 3.4% of the full set was active somewhere.

SMILES	PGC1a acetyl inh	Ecoli rRNA inh	PAX8 inh HTS	SIRT5 inh	LGR2 antag	EWS-Fli block
COc1ccc(Cn2c(SCc3ccc(C)cc3)nc3cc(OC)c(OC)cc3c2=N)cc1Cl	/	/	109.3*	/	/	/
CCOC(=O)c1c(NC(=O)c2ccccc2N(C)S(=O)(=O)c2ccccc2)sc2c1CCCC2	/	0.9	27.7	-4.7	/	?
C[C@H](CO)N1C[C@H](C)[C@H](CN(C)C(=O)Nc2ccc3c(c2)OCO3)Oc2ccc(NC(=O)Nc3ccc4c(c3)OCO4)cc2C1=O	0.5	-0.4	-12.1	6.2	-23.5	-6.5
C[C@@H]1CN([C@@H](C)CO)C(=O)Cc2cc(NS(=O)(=O)c3ccc(F)cc3)ccc2O[C@H]1CN(C)Cc1ccc(Cl)c(Cl)c1	34.2	1.4	93.3*	/	35.9	23.4
CC(C)N(C(=O)CSc1nc2ccccc2n1-c1ccccc1)C(C)C	-0.8	/	/	/	/	/
Cn1nc(C(=O)NNc2c(F)c(F)cc(F)c2F)c2ccccc2c1=O	4.6	-20.8*	-4.5	-0.4	-6.2	15.0
O=C(N/N=C/c1c[nH]c2ccc(Br)cc12)c1ccc2c(c1)OCO2	9.4	-30.3*	-1.9	1.4	-30.6	-5.4
CCCNC(=O)N[C@H]1CC[C@@H](CCn2cc(C3CCCC3)nn2)O[C@@H]1CO	3.8	3.4	3.6	1.3	-5.9	-6.8
CC[N+](CC)(CC)CCOc1ccc(/C=C/c2ccccc2)cc1	-11.8	-53.5	95.5*	-0.5	15.6	7.5
CCOC(=O)C1=CCN(S(=O)(=O)c2ccc(C)cc2)C1c1ccc(CC)cc1 (stereo not given)	-14.3	7.2	-1.6	15.9*	14.4	0.2
Cn1c(N)c(C(=O)COC(=O)/C=C/c2ccccc2)c(=O)n(C)c1=O	4.0	-19.8*	-1.2	/	3.2	0.2
COC(=O)c1cccc(CSc2nc3ccccc3[nH]2)c1	-5.8	-10.5	-37.5	2.8	-102.4	58.8*
COC(=O)c1c(NC(=O)c2ccccc2C(=O)O)sc2c1CCC2	6.1	-20.7*	-0.8	4.5	15.1	9.4
O=S(=O)(c1ccccc1)N1C[C@H]2[C@@H](c3ccccc31)[C@@H](CO)N2Cc1ccccc1	-7.9	-49.1*	2.4	0.3	3.7	8.5
CC(=O)N1c2ccccc2N(Cc2ccc(C)cc2C)C(=O)C1(C)C	-24.7	-37.2	26.5	1.5	-21.6	54.0*
COc1ccccc1CNS(=O)(=O)c1cccs1	5.3	2.7	16.9	88.7*	/	-80.2
CCCNC(=O)N1[C@@H]2c3ccc(-c4cccc(F)c4)c(=O)n3C[C@H]1[C@H](CO)[C@H]2C(=O)NC1CCC1	/	2.9	-21.2	-30.3	0.7	-7.0
C[C@H]1COCn2nncc2CCCC(=O)N1	/	2.9	/	/	/	/
CN(C)CC(=O)N[C@H]1CC[C@H](CC(=O)NCc2ccccc2F)O[C@H]1CO	6.8	1.0	-20.4	0.6	-1.6	-1.3
Nc1cc2[nH]c(=O)c3ccccc3c2cc1Br	/	14.1	-5.8	-1.9	11.5	-20.8
COC(=O)c1c(NC(C)=O)sc2c1CCN(Cc1ccccc1)C2	-10.2	-1.9	12.2	18.0*	-7.5	-20.0
C[C@H](CO)N1C[C@H](C)[C@@H](CN(C)C(=O)Nc2ccc3c(c2)OCO3)Oc2ccc(NC(=O)Nc3ccc(C(F)(F)F)cc3)cc2CC1=O	0.4	-4.0	9.9	-10.1	10.1	9.9
CCCCCC(=O)Nc1cc(S(=O)(=O)O)cc2cc(S(=O)(=O)O)cc(O)c12	/	10.6	10.5	35.9*	-1.8	7.8
O=C1C(=Cc2ccc(Cl)cc2)Cc2ccccc21	/	/	-81.2	/	-53.5	-60.5
O=C(C1CCCC1)N1CCCCN2[C@H](C1)[C@H](c1ccc(C#CC3CC3)cc1)[C@@H]2CO	1.7	/	12.3	1.3	/	5.3
SMILES	PGC1a acetyl inh	Ecoli rRNA inh	PAX8 inh HTS	SIRT5 inh	LGR2 antag	EWS-Fli block
COc1ccccc1NCC(=O)NNC(C)C(=O)Nc1cccc(Cl)c1 (stereo not given)	3.1	-32.2*	-43.4	-0.9	-10.1	-16.1
CN(Cc1ccccc1)C(=O)c1[nH]cnc1C(=O)NCc1ccccc1	/	-28.3*	6.5	-0.5	-7.8	10.1
CCOC(=O)c1c(NC(C)=O)sc2c1CCN(Cc1ccccc1)C2	-17.5	-5.9	-3.5	-0.3	-21.7	-12.2
CCOC(=O)COc1cccc2c(=O)n(CC(=O)N3CCCc4ccccc43)ccc12	-16.2	-10.2	-3.2	-1.7	-0.7	22.9
CC(C)NC(=O)Nc1ccc2c(c1)C(=O)N([C@H](C)CO)C[C@@H](C)[C@H](CN(C)Cc1ccc(Cl)c(Cl)c1)OCCCC[C@H](C)O2	7.8	1.4	52.0	1.2	13.5	12.7
COCCCNC(=S)N1CCN(c2nc3ccccc3s2)CC1	/	-29.8*	-7.8	-0.3	-22.8	-17.3
C[C@H]1CN([C@@H](C)CO)C(=O)c2c(c3ccccc3n2C)-c2ccccc2CO[C@@H]1CN(C)C(=O)c1ccncc1	-9.8	2.1	-9.2	-4.2	-5.5	-4.1
CN(C)C(=O)C[C@H]1CC[C@@H]2[C@H](COC[C@H](O)CN2C(=O)C2CC2)O1	3.9	-0.3	19.3	0.9	-2.4	22.9
C[C@H](CO)N1C[C@H](C)[C@H](CN(C)S(=O)(=O)c2ccc(Cl)cc2)Oc2c(NC(=O)Nc3cccc4ccccc34)cccc2C1=O	-2.6	2.1	/	-2.8	0.3	-7.3
O=C(CCN1CCCCC1)NCC[C@@H]1CC[C@H](NC(=O)c2ccc(F)cc2)[C@@H](CO)O1	10.8	1.7	-51.7	1.3	7.1	-2.2
CC1C(=O)N2CCCc3cc(S(=O)(=O)NCCc4ccccc4)cc1c32 (stereo not given)	-1.0	-7.1	8.3	72.1*	-9.9	7.9
O=C(Nc1ccc(Cl)cc1)NN1CCCCCC1	-7.6	-31.6	-71.2	/	-53.5	-26.5
COc1ccc(C#Cc2ccc3c(c2)O[C@H](CN(C)S(=O)(=O)c2ccccc2F)[C@@H](C)CN([C@@H](C)CO)S3(=O)=O)cc1	9.8	3.1	15.8	15.4*	-20.2	5.6
